Experimental data from PubChem BioAssay (Tox21).
Values joined by “and” are separate entries in the source; they are usually repeats but may differ in a detail not shown here. Equal entries are not always repeated. Inconclusive results are not listed. Active and inactive are the calls of the source. The call rests on the fitted dose curve; in most records, active means well fitted activation curve with a large enough effect in the repeat runs; inconclusive means weak or mixed curves; inactive means no such curve, though single readings can be large or run the other way. Residues, ends and D or L forms follow the SMILES beside them.

Each compound was assayed against Nuclear receptor subfamily 1 group I member 2 (Rattus norvegicus) (UniProt Q9R1A7) (assay: Rat pregnane X receptor (rPXR) activation by small molecules, qHTS assay (AID 1346983; further: nearly all actives have a fitted effect of over 20% in size)). Conditions: rPXR luciferase reporter cells, One-Glo luminescence, 24 h; stronger effect = higher value.
Nuclear receptor subfamily 1 group I member 2 (Rattus norvegicus), sequence (Q9R1A7 whole entry, looked up): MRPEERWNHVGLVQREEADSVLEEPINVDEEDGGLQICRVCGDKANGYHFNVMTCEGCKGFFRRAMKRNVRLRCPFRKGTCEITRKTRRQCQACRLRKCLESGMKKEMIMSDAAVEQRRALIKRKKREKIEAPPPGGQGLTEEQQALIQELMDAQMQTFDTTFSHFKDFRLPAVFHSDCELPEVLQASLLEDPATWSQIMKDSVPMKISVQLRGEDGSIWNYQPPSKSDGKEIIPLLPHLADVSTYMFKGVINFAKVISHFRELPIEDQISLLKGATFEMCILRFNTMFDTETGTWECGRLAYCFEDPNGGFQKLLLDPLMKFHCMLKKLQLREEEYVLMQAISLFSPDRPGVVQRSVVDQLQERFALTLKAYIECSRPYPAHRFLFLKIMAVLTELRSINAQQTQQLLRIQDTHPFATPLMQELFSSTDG
From the text: National Center for Advancing Translational Sciences [NCATS] NIH Chemical Genomics Center [NCGC] U.S. Environmental Protection Agency [EPA] National Institutes of Environmental Health Sciences [NIEHS] National Toxicology Program [NTP] Assay overview: The Pregnane X receptor (PXR), a ligand activated nuclear receptor plays a critical role in the regulation of genes involved in drug metabolism and transporters. PXR binds xenobiotics and when compounds interact with PXR produces enhanced expression of CYP3A genes. In humans PXR activation and CYP3A4 induction can be problematic due to their interactions with co-medicated drugs and decrease their efficacy or increase their own metabolism. However, there are known species-specific differences with regard to PXR activation that should be taken into account when animal PXR data are extrapolated to humans. A cell based rat PXR (rPXR) assay (developed by Puracyp, Inc., CA) was used to assess the activation of rPXR.
Assay Protocol Summary: rPXR cells were dispensed at 2,000 per well in 5uL of assay medium into white, solid-bottom 1536-well plates using a Multidrop Combi dispenser (Thermo Scientific). The assay plates were incubated at 37 C for 5hr before transferring 23 nL of test compounds dissolved in DMSO and positive control via Pintool station (Wako). The assay plates were incubated at 37 C for 24 hr. Then 5ul One-Glo assay reagent (Promega) was added to each plate by a Flying Reagent Dispenser (FRD, Aurora Discovery) and following 30 min incubation at room temperature, luciferase activity was quantified on a ViewLux plate reader (Perkin Elmer).
On the % scale 0 is the no-effect control and ±100 the full control effect.

SMILES	max activation
O=C(c1ccccc1)C(O)c1ccccc1 (configuration not stated)	-4.09% (inactive)
CCCC(CCC)C(=O)O	6.66% (inactive)
Cn1cc[nH]c1=S	-0.0972% (inactive)
O=C1CN(/N=C/c2ccc([N+](=O)[O-])o2)C(=O)N1	-5.45% (inactive)
Oc1ccc(/C=C/c2cc(O)cc(O)c2)cc1	-1.25% (inactive)
O=C(O)CCCCC(=O)O	-1.24% (inactive)
NC(=O)NC1NC(=O)NC1=O (configuration not stated)	-1.54% (inactive)
CC(=O)OCC(COC(C)=O)OC(C)=O	3.67% (inactive)
O=C(O)c1cc(N=Nc2ccc(S(=O)(=O)Nc3ccccn3)cc2)ccc1O	-4.4% (inactive)
CC(C)[C@@H]1CC[C@@H](C)C[C@H]1O	-1.21% (inactive)
c1ccc2[nH]ccc2c1	-4.01% (inactive)
Cc1ccccc1C(OCCN(C)C)c1ccccc1 (configuration not stated)	-0.826% (inactive)
CC(O)CN(CCN(CC(C)O)CC(C)O)CC(C)O (configuration not stated)	-4.71% (inactive)
NC(N)=O	-2.71% (inactive)
O=C(O)CCC(=O)O	-3.42% (inactive)
CCCC(O)C(CC)CO (configuration not stated)	-6.82% (inactive)

SMILES	max activation
CC(C)(Oc1ccc(C2CC2(Cl)Cl)cc1)C(=O)O (configuration not stated)	-3.49% (inactive)
OC(Cn1cncn1)(Cn1cncn1)c1ccc(F)cc1F	-1.17% (inactive)
CCCCOC(=O)CC(CC(=O)OCCCC)(OC(C)=O)C(=O)OCCCC	0.822% (inactive)
NC(=O)c1ccccc1O	-6.5% (inactive)
CNC[C@H](O)c1cccc(O)c1	-0.862% (inactive)
Nc1ccc(C(=O)O)cc1	-4.61% (inactive)
CC(O)C(=O)O (configuration not stated)	-1.38% (inactive)
Cc1cc(=O)[nH]c(=S)[nH]1	-8.17% (inactive)
CC(O)CO (configuration not stated)	1.42% (inactive)
CC1(C)[C@@H]2CC[C@@]1(C)C(=O)C2	-1.13% (inactive)
C/C=C/c1ccc(OC)cc1	-1.43% (inactive)
Cc1cn([C@H]2C[C@H](N=[N+]=[N-])[C@@H](CO)O2)c(=O)[nH]c1=O	-3.59% (inactive)
CCOc1ccc(NC(=O)CC(C)O)cc1 (configuration not stated)	0.554% (inactive)
COC(=O)[C@H](Cc1ccccc1)NC(=O)[C@@H](N)CC(=O)O (H-Asp-Phe-OMe)	-3.24% (inactive) and -1.16% (inactive)
O=c1cc[nH]c(=S)[nH]1	-8.7% (inactive)
O=S(=O)(O)NC1CCCCC1	-1.36% (inactive)
